About 83,000 compounds went through this panel and 20% of them were active in at least one assay; those are over-represented in the sample as a whole.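 A percent growth of 40 corresponds to 60% growth inhibition; 0 means no net growth; -100 means all cells died. Active threshold: below 10.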 A number with no mark means an inactive call. Activity calls are given as the source filed them.
system: NCI-H522 lung; assay: NCI-60 one-dose screen, 48 h (100 = growth as untreated, 0 = no growth, -100 = all killed); details: 10 µM unless noted
Description: Growth inhibition of the NCI-H522 human Non-Small Cell Lung tumor cell line is measured as a screen for anti-cancer activity. Cells are grown in 96 well plates and exposed to the test compound for 48 hours. Compounds are tested at a single concentration, which is 10^-5 M for most compounds. The reported endpoint is percent growth (GI% or GIPRCNT), where numbers from 0 - 100% represent growth inhibition, and numbers from -100% - 0 represent cell death. For example, a value of 40 represents 60% growth inhibition. A value of 0 means no net growth occurred over the course of the experiment. A value of -40 indicates 40% of cells at the beginning of the experiment died by the end of the experiment. A value of -100 means all cells are dead at the end of the experiment.
NCI-60 Human Tumor Cell Lines Screen was performed using the standard one-dose NCI protocol, which is described in more detail at https://dtp.cancer.gov/discovery_development/nci-60/default.htm.
Compounds with GIPRCNT values below 10 were considered active. Activity score was based on GIPRCNT using the following formula: […]
Score is 0 for GIPRCNT values of 100 or above, 50 for GIPRCNT values of 0, and 100 for GIPRCNT values of -100.

How did the growth turn out when `COc1ccc(/C=N\Nc2nc(SCCC(C)C)nc(-c3ccc(OC)cc3)c2C#N)cc1` was run?
The growth was 60.5%.

With `C=CCN=c1sc2c(n1NC(=O)c1cc3ccc1CCc1ccc(cc1)CC3)C(=O)c1ccccc1C2=O` as the molecule, how does the growth read?
The growth was -20.2% (active).

With `N#Cc1c(-c2ccccc2)cc(-c2ccccc2)n(CCCC(=O)Nc2ccccc2N)c1=O` as the molecule, how does the growth read?
The growth was 32.4%.

How did the growth turn out when `CCN(CC)CC(O)COc1c(Br)c(Br)c(Br)c2c1OC(C)(C)C2` (stereo not given) was run?
The growth was 145%.

With `CC(C)=CCCC(C)c1ccc(C)c2c1OCN(CCCCCO)C2` (stereo not given) as the molecule, how does the growth read?
Its growth is -1.75% (active).

How did the growth turn out when `CCOC(=O)c1cc2c(n1Cc1cc(OC)c(OC)c(OC)c1)-c1nc(N)sc1CCC2` was run?
Its growth is 7.85% (active).

`Cc1cc(C(=O)O)c(C)n1-c1cccc(C(=O)O)c1` was tested. Which growth did it give?
The growth was 46%.

Which growth does the source give for `Nc1n[nH]c2cccc(C#Cc3cccc(NC(=O)c4cc(F)cc(C(F)(F)F)c4)c3)c12` here?
Its growth is 62.6%.

`C=CC[Se]C(=O)Cc1c(C)n(C(=O)c2ccc(Cl)cc2)c2ccc(OC)cc12` was tested. Which growth did it give?
Its growth is 8.54% (active).

`O=C(/C=C/c1ccccc1)Nc1ncc(Cc2ccccc2Cl)s1` was tested. Which growth did it give?
Its growth is -11.2% (active).

`N#Cc1ccc(O)c(C2=NCC(c3ccccc3)O2)c1` (stereo not given) was tested. Which growth did it give?
Its growth is -12.8% (active).

With `CCCCCN1C(=O)/C(=c2\sc3n(c2=O)C2C(NN=3)N(CC)C(=O)N2CC)c2ccccc21` (stereo not given) as the molecule, how does the growth read?
The growth was -28% (active).

Which growth does the source give for `Cn1cc(-c2csc(-c3cn(C(=O)OC(C)(C)C)c4ccc(Br)cc34)n2)c2ccnc(Cl)c21` here?
The growth was 66.7%.

For `O=C(Nc1cccc(-c2ccc(N3CCOCC3)nn2)c1)Nc1cccc(C(F)(F)F)c1`, which growth is on record?
Its growth is 46.4%.

`CCc1ccccc1-n1c(-c2ccc(OC)cc2)cc(-c2ccc(OC)cc2)c(C#N)c1=O` was tested. Which growth did it give?
The growth was 73.8%.

Which growth does the source give for `CCCCCOC(=O)c1c(C)[nH]c(/C=C2\N=C(c3ccc[nH]3)C=C2OC)c1C` here?
Its growth is -56.7% (active).

For `CC(C)=CC(=O)OCC(=O)O[C@@H]1C[C@]2(C(C)C)O[C@@]1(C)[C@@H]1CC[C@@H](C)[C@H]1[C@@H]2OC(=O)/C=C/c1ccccc1`, which growth is on record?
The growth was 70.4%.

How did the growth turn out when `O=C(N(c1ccccc1)c1ccccc1)n1cc(I)c2nc(Cl)nc(Cl)c21` was run?
Its growth is 3.35% (active).

For `NC(Cc1ccc(O)c([N+](=O)[O-])c1)C(=O)O` (stereo not given), which growth is on record?
Its growth is 94.7%.

With `COc1cc(-c2nccc3[nH]c(-c4ccc5cc[nH]c5c4)nc23)cc(OC)c1OC` as the molecule, how does the growth read?
The growth was -59.5% (active).

`CCCC/C(CC)=N\NS(=O)(=O)c1ccc([N+](=O)[O-])cc1` was tested. Which growth did it give?
Its growth is 90.9%.

For `CCN(CC)CCCCCNc1cc(OC(=O)c2ccc(Cl)cc2)cc2cccnc12`, which growth is on record?
Its growth is 24.4%.

`Nc1c(C(=O)Nc2ccccc2F)sc2nc3c(cc12)CCCC3` was tested. Which growth did it give?
The growth was 23%.

For `COC(=O)CC[C@H](C)[C@H]1CC[C@H]2[C@@H]3CC[C@@H]4CC5(CC[C@]4(C)[C@H]3CC(=O)[C@]12C)Nc1ccccc1NC5=NC(C)(C)C` (stereo not given in full), which growth is on record?
Its growth is 75.8%.

Which growth does the source give for `CCCCCC(/C=N\NC(=S)N/N=C/C(=C/c1ccccc1)CCCCC)=C\c1ccccc1` here?
Its growth is 40.4%.

How did the growth turn out when `C=CCn1c(SCC(=O)Nc2ccc(C(=O)/C=C/c3ccc(Cl)cc3)cc2)nnc1-c1ccc(Br)cc1` was run?
Its growth is 60.3%.

Which growth does the source give for `OCCn1cc(-c2nc(-c3c[nH]c4ncccc34)cs2)c2cc(F)ccc21` here?
The growth was 45.5%.

How did the growth turn out when `O=c1c2ccccc2n2cnc3ccc(Cl)c1c32` was run?
Its growth is 65.4%.

How did the growth turn out when `C#CCOC(=O)/C=C/c1cn(-c2ccccc2)nc1-c1ccc(OC)cc1` was run?
Its growth is 50%.

With `COCCNC(=O)Nc1ccc2nc(-c3cccs3)c(-c3cccs3)nc2c1` as the molecule, how does the growth read?
The growth was 76.6%.

`COc1ccc2[nH]c(C(=O)N3CCN(C(=O)OCc4ccc5c(Cl)cc(Cl)c(O)c5n4)CC3)cc2c1` was tested. Which growth did it give?
The growth was -70.8% (active).

`O=C1/C(=C/c2ccccc2O)CC/C1=C\c1ccccc1O` was tested. Which growth did it give?
Its growth is 56%.

With `CC1CCc2c(C(=O)Nc3ncc(Cc4cccc([N+](=O)[O-])c4)s3)csc2C1` (stereo not given) as the molecule, how does the growth read?
The growth was 2.96% (active).

How did the growth turn out when `COCCOc1cc2ncnc(N3CCN(c4cc(S(C)(=O)=O)c(C)cc4Cl)CC3)c2cc1OCCOC` was run?
Its growth is 90.6%.

How did the growth turn out when `CCOC(=O)NC(C)C` was run?
The growth was 99.3%.

`COc1ccc(Cc2cnc(NC(=O)c3cc(C)oc3C)s2)cc1` was tested. Which growth did it give?
The growth was 14.4%.

`CC(C)COc1nc2c(c(=O)n(C)c(=O)n2C)n1C` was tested. Which growth did it give?
Its growth is 101%.

For `O=C(c1nn(-c2ccccc2)c2c1CC(NCc1ccc(F)cc1)CC2)N1CCCCC1` (stereo not given), which growth is on record?
The growth was 89.3%.

`CC1OC(n2c3ccccc3c3c4c(c5c6ccccc6[nH]c5c32)C(=O)N(CCN2CCCC2)C4=O)CC(O)C1O` (stereo not given) was tested. Which growth did it give?
Its growth is 24.5%.

Which growth does the source give for `COC12C=C/C(=C(/C(=O)OCc3ccncc3)C(=O)CCCCCCCCC3(OC)C=C/C(=C(/C(=O)OCc4ccncc4)C(=O)CCCCCCCC1)O3)O2` here?
Its growth is -41% (active).

— PubChem BioAssay (NCI)
